Test results reported in PubChem BioAssay.
Calls of active or inactive are those of the source.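 The calls were made as follows, unless noted: active = visual image review flags a hit and inhibition of aggregation exceeds 20%; inconclusive = visual hit but inhibition at or below 20%; inactive = no hit on visual image review.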

Tests used:
[1] = inhibitors of TNFa-induced NFkB p65 translocation, primary screen, imaging, HUVEC, MLSMR starter and 10KST1 sets (AID 438;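 active = inhibition above 20% together with a positive visual image hit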;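 also: compound added about 3h40 before a 20 min TNFalpha stimulation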;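 as to inhibition: signal is the nuclear over cytoplasmic p65 intensity ratio per well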); conditions: HUVEC TNFa-induced p65 nuclear translocation; cell count: measured here: nuclei count (cytotoxicity indicator), at 2.08 µM; inhibition: at 2 µM, stronger effect = higher value, 0% TNFa-plus-vehicle, 100% no-TNFa wells
[2] = reduction of polyQ htt aggregates in cells – imaging, exon1htt(103Q)mCFP cells, high-content imaging, primary screen (AID 483); conditions: exon1htt(103Q)mCFP cell line, aggregate imaging, at 2 µM; inhibition of aggregation: stronger effect = higher value; nuclei count: measured here: cell count, toxicity;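 also: compound exposure lasted 3 days before fixation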;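 as to nuclei count: percent of the per-plate median nuclei count of sample wells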
[3] = endothelial E-selectin expression blockers – imaging, HUVEC, immunofluorescence, MLSMR starter and 10KST1 sets, primary screen (AID 487;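 active = visually confirmed hit in the image check and inhibition above 20%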;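 as to inhibition: signal is fraction of cell area covered by stained E-selectin grains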;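 as to nuclei count: 100% = median nuclei count of all wells on the same plate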); conditions: HUVEC TNFalpha-induced E-selectin immunofluorescence imaging, at 2 µM; inhibition: stronger effect = higher value; nuclei count: measured here: cell number, toxicity
[4] = biological target: Voltage-gated potassium channel subunit beta-2 (Rattus norvegicus) (UniProt P62483); experiment: inhibitors of rat Kvbeta2 reductase activity – biochemical, NADPH fluorescence, primary screen (AID 622;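 active = fluorescence slope higher than the sample average by over 3 SD, cut at about -0.22 in these data, passing the limit was not always enough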;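 also: slope of raw intensity against log time taken from 70 to 1610 s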); conditions: recombinant KvBeta, 4-cyanobenzaldehyde reduction, at 10 µM, stronger effect = higher value
[5] = biological target: Voltage-gated potassium channel subunit beta-2 (Rattus norvegicus) (UniProt P62483); experiment: enhancers of rat Kvbeta2 NADPH turnover – biochemical, NADPH fluorescence, primary screen (AID 623;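 active = NADPH fluorescence slope more negative than the mean of all samples by about 3 SD, 99.7% confidence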;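 also: fluorescence intensity change per second fitted from 20 to 320 s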); conditions: Recombinant KvBeta, NADPH fluorescence decrease slope, 10 min; at 10 µM; stronger effect = lower value
[6] = biological target: Alpha-2C adrenergic receptor (Homo sapiens) (UniProt P18825); experiment: compounds altering alpha2C-coupled GIRK flux – cell-based, HEK293 alpha2C/GIRK1/2, thallium flux, primary screen (AID 624;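 active = fluorescence slope after compound addition differing from the mean of all screened samples at 99.7% confidence, in either direction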;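 also: slope of fluorescence ratio to pre-addition baseline per second over 15 to 24 s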); conditions: thallium flux BTC fluorescence, at 10 µM, actives lie on both sides
[7] = blockers of RIG-like receptor reporter activation – cell-based, Sendai virus stimulus, luciferase, 10K MLSCN set, TLR/RLR signaling modifier project, primary screen (AID 602276;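 active = inhibition at or above 50% at 10 µM; inactive = inhibition below 50%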;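 also: firefly luciferase from ISG56 promoter only with Renilla not read in this screen; 0% = Sendai virus plus DMSO and 100% = medium plus DMSO without virus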); conditions: HEK293 RL24 IRF3 luciferase reporter, at 10 µM, stronger effect = higher value
[8] = TLR3 IRF3 reporter activation blockers – cell-based, poly I:C stimulus, luciferase, 10K MLSCN set, primary screen (AID 602277;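 active = inhibition of the reporter signal at or above 50%; inactive = inhibition below 50%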); conditions: HEK293-TLR3 RL24 IRF3 luciferase reporter, at 10 µM, stronger effect = higher value

Chain of Alpha-2C adrenergic receptor (Homo sapiens) (P18825 whole entry, looked up): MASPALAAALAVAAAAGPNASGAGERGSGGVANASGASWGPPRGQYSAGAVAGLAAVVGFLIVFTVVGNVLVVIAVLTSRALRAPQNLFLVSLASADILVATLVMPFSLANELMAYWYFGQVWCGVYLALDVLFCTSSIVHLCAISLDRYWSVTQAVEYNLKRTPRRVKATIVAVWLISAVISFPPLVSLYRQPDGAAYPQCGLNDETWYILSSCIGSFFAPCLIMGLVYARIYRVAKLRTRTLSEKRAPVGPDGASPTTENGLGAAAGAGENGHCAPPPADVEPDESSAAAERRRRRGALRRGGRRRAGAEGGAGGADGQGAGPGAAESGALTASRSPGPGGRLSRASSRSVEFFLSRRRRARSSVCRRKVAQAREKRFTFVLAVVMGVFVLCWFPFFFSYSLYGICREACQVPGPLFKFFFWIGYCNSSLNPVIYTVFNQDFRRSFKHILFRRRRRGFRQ
Chain of Voltage-gated potassium channel subunit beta-2 (Rattus norvegicus) (P62483 whole entry, looked up): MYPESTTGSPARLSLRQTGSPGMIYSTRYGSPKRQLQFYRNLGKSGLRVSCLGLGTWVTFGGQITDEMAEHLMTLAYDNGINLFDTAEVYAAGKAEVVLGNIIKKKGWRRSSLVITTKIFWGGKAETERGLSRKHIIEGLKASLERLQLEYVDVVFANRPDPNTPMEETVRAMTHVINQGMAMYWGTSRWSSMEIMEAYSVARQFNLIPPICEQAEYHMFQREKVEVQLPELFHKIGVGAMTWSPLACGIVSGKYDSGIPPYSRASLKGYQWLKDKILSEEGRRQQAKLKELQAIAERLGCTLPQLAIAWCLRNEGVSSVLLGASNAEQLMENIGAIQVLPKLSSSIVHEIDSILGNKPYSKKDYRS

| SMILES | cell count [1] | inhibition [1] | inhibition of aggregation [2] | nuclei count [2] [%] | inhibition [3] | nuclei count [3] [%] | fluorescence slope [4] | NADPH fluorescence slope [5] | slope [6] | inhibition [7] | inhibition [8] |
| --- | --- | --- | --- | --- | --- | --- | --- | --- | --- | --- | --- |
| COc1ccc(OC)c(NC(=O)CS(=O)(=O)Cc2nc(-c3ccccc3C)oc2C)c1 | 676 | 1.1% (inactive) | -17.4% (inactive) | 97.7 | -17.6% (inactive) | 110 | -0.587 (inactive) | -1.4e-06 (inactive) | 0.00717 (inactive) | 7.59% (inactive) | 31.4% (inactive) |
| CCOc1nc(-c2ccccc2)ccc1-c1noc(-c2ccc(OC)c(OC)c2)n1 | 418 | 11.7% (inactive) | -27.9% (inactive) | 99.7 | -27% (inactive) | 107 | -0.385 (inactive) | 5.6e-06 (inactive) | 0.0092 (inactive) | 8.22% (inactive) | 9.49% (inactive) |
| N#CC(C(=O)NCCc1ccccc1)c1nc2ccccc2nc1N1CCOCC1 (stereo not given) | 389 | 5.7% (inactive) | -43.6% (inactive) | 103 | -176% (inactive) | 118 | -0.401 (inactive) | -2e-05 (inactive) | 0.00348 (inactive) | -27.6% (inactive) | -40.4% (inactive) |
| COc1cc(NC2=CC(=O)CC(C)(C)C2)cc(OC)c1 | 346 | 7.5% (inactive) | -8.1% (inactive) | 110 | -3.1% (inactive) | 103 | -0.373 (inactive) | 6.9e-06 (inactive) | 0.00551 (inactive) | -4.89% (inactive) | -12.1% (inactive) |
| c1ccc(Oc2ccc(-n3cnnn3)cc2)cc1 | 254 | 1.5% (inactive) | -1.2% (inactive) | 66 | -14% (inactive) | 106 | -0.391 (inactive) | 9.8e-07 (inactive) | 0.00429 (inactive) | -11.3% (inactive) | 0.336% (inactive) |
| Cc1cc(C)n(-c2cc(N3CCOCC3)nc(-c3ccccc3)n2)n1 | 323 | -14% (inactive) | -20.5% (inactive) | 105 | -59.2% (inactive) | 114 | -0.385 (inactive) | -1.3e-05 (inactive) | 0.00416 (inactive) | 6.61% (inactive) | 12.6% (inactive) |
| O=C(NCC1COc2ccccc2O1)c1ccccc1 (stereo not given) | 279 | -1.7% (inactive) | -0.5% (inactive) | 104 | 7.4% (inactive) | 90.3 | -0.62 (inactive) | 3.5e-06 (inactive) | 0.00453 (inactive) | -21% (inactive) | -82.8% (inactive) |
| Cc1ccc(-n2c3c(cc(C(=O)NCCCN4CCOCC4)c2=O)C(=O)CC(C)(C)C3)cc1 | 349 | -0.6% (inactive) | -1.3% (inactive) | 57 | -65.9% (inactive) | 117 | -0.58 (inactive) | 9.1e-06 (inactive) | 0.00654 (inactive) | -1.07% (inactive) | 36.9% (inactive) |
| CCc1nnc(NC(=O)c2ccc(COc3ccc(C)cc3)o2)s1 | 312 | -1.9% (inactive) | 6.3% (inactive) | 109 | 7.7% (inactive) | 110 | -0.468 (inactive) | -0.00028 (inactive) | 0.00745 (inactive) | -17.4% (inactive) | 99.8% (active) |
| COc1ccc(S(=O)(=O)N(CC(=O)N2CCN(c3ccccc3OC)CC2)c2ccccc2)cc1 | 291 | 5.2% (inactive) | -12.6% (inactive) | 104 | 20% (inactive) | 111 | -0.474 (inactive) | -4.9e-05 (inactive) | 0.00648 (inactive) | 8.76% (inactive) | 13.4% (inactive) |
| CN1CCN(C(=O)c2ccc3c(=O)n(CCc4ccccc4)c(=S)[nH]c3c2)CC1 | 551 | -13.1% (inactive) | -0.8% (inactive) | 77 | -44.1% (inactive) | 98.9 | -0.459 (inactive) | 5.7e-06 (inactive) | 0.00697 (inactive) | 4.3% (inactive) | 23.3% (inactive) |
| COc1ccc(N2CCN(Cc3nc4c(c(=O)[nH]c(=O)n4C)n3CC(C)=O)CC2)cc1 | 682 | 0.5% (inactive) | -29.1% (inactive) | 126 | -37.3% (inactive) | 119 | -0.578 (inactive) | -2.9e-05 (inactive) | 0.00484 (inactive) | 4.33% (inactive) | 29.5% (inactive) |
| CC(=O)NC(CCS(C)(=O)=O)C(=O)Nc1cccc(C)c1C (stereo not given) | 576 | 4.3% (inactive) | 0.4% (inactive) | 110 | -6.3% (inactive) | 117 | -0.542 (inactive) | -7e-05 (inactive) | 0.00627 (inactive) | 17.7% (inactive) | 38.7% (inactive) |
| COc1ccc(CN(Cc2nc3ccccc3c(=O)[nH]2)C(=O)NC2CCCCC2)cc1 | 389 | -8.4% (inactive) | 4.6% (inactive) | 100 | -95.3% (inactive) | 84.3 | -0.359 (inactive) | -2.1e-05 (inactive) | 0.00294 (inactive) | 15.1% (inactive) | 29.3% (inactive) |
| COc1ccc(C2C3=C(OC(C)=O)c4ccccc4C3=Nc3c2c(=O)n(C)c(=O)n3C)cc1 (stereo not given) | 657 | 0.2% (inactive) | -0.9% (inactive) | 103 | -72.4% (inactive) | 116 | -0.41 (inactive) | -3.9e-05 (inactive) | 0.00537 (inactive) | 12.9% (inactive) | 12.4% (inactive) |
| CCOC(=O)N1CCN(C(=O)CN(c2ccc(C)cc2)S(=O)(=O)c2c(C)noc2C)CC1 | 565 | -28.3% (inactive) | -13% (inactive) | 103 | -36.7% (inactive) | 108 | -0.617 (inactive) | 1.1e-05 (inactive) | 0.00556 (inactive) | 18.5% (inactive) | 30.7% (inactive) |
| CCCSc1nnc(-c2ccccc2NC(=O)CC)c(=O)[nH]1 | 632 | -9.3% (inactive) | -17.5% (inactive) | 86.8 | -43.8% (inactive) | 96.6 | -0.412 (inactive) | -4.2e-05 (inactive) | 0.00431 (inactive) | 4.4% (inactive) | -2.41% (inactive) |
| CC(=O)N1CCc2cc(Br)cc(S(=O)(=O)NCCCN3CCCC(C)C3)c21 (stereo not given) | 379 | 0.3% (inactive) | -1.8% (inactive) | 104 | -170% (inactive) | 96 | -0.47 (inactive) | 1.8e-05 (inactive) | 0.00613 (inactive) | -7.41% (inactive) | 12.2% (inactive) |
| CCOC(=O)C1=C(C)Nc2nnnn2C1c1ccc(OC)c(Br)c1 (stereo not given) | 635 | 5.8% (inactive) | -8.3% (inactive) | 94.6 | 2.7% (inactive) | 111 | -0.574 (inactive) | -1.5e-05 (inactive) | 0.00761 (inactive) | -20% (inactive) | -12.8% (inactive) |
| CCOC(=O)CSc1nnc([C@H](C)NC(=O)OC(C)(C)C)o1 | 552 | 12% (inactive) | -32.6% (inactive) | 83.6 | -35% (inactive) | 118 | -0.471 (inactive) | -3.4e-05 (inactive) | 0.00421 (inactive) | 3.34% (inactive) | 14.1% (inactive) |
| O=C(COC(=O)CCC(=O)c1cccs1)NCc1ccco1 | 469 | -20.9% (inactive) | 1.1% (inactive) | 101 | -16.1% (inactive) | 86.1 | -0.332 (inactive) | -5.5e-05 (inactive) | 0.00705 (inactive) | 18% (inactive) | 25.1% (inactive) |
| Cc1nnc(C)c2c(C)n(Cc3ccc4c(c3)OCO4)c(C)c12 | 679 | 6.2% (inactive) | 4.3% (inactive) | 74.3 | -8.3% (inactive) | 95.8 | -0.517 (inactive) | 4.5e-06 (inactive) | 0.0037 (inactive) | -9.5% (inactive) | -7.65% (inactive) |
| CN(C(=O)Cn1c(=O)n(CCCCC(=O)NC2CCCC2)c(=O)c2ccccc21)C1CCCCC1 | 347 | -1.2% (inactive) | -6.6% (inactive) | 107 | -15.5% (inactive) | 117 | -0.478 (inactive) | 1.3e-07 (inactive) | 0.00575 (inactive) | 16.4% (inactive) | 25.2% (inactive) |
| Cc1nnc(SCC(=O)N2CCC(C(=O)Nc3nccs3)CC2)n1Cc1ccccc1 | 405 | 6.1% (inactive) | 8.5% (inactive) | 104 | 10.2% (inactive) | 100 | -0.604 (inactive) | -4.4e-05 (inactive) | 0.00447 (inactive) | 18.3% (inactive) | 17% (inactive) |
| CCn1c(=N)n(CC(O)c2ccco2)c2ccccc21 (stereo not given) | 321 | -8.1% (inactive) | -20.7% (inactive) | 87.8 | -33% (inactive) | 110 | -0.358 (inactive) | -5.8e-05 (inactive) | 0.00623 (inactive) | 10.3% (inactive) | 24.1% (inactive) |
